The panel holds about 83,000 compounds, 20% with a hit somewhere; the sample as a whole holds those more often.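 Cell lines were cultured in 96-well plates, exposed to a single compound concentration, and assessed for percent growth 48 hours later.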 Unmarked numbers belong to inactive results. Calls of active or inactive are those of the source. The calls were made as follows: active = growth percent below 10; inactive = the rest.
Columns and labels:
Test in all cases: NCI-60 one-dose screen, 48 h (100 = growth as untreated, 0 = no growth, -100 = all killed)
Details in all cases: 10 µM unless noted
[1] = test system: SR leukemia
[2] = test system: RPMI-8226 leukemia
[3] = test system: OVCAR-8 ovarian
[4] = test system: OVCAR-5 ovarian
[5] = test system: OVCAR-4 ovarian
[6] = test system: SK-OV-3 ovarian
[7] = test system: IGROV1 ovarian
[8] = test system: OVCAR-3 ovarian
[9] = test system: HS 578T breast
[10] = test system: NCI/ADR-RES ovarian

SMILES	growth [1]	growth [2]	growth [3]	growth [4]	growth [5]	growth [6]	growth [7]	growth [8]	growth [9]	growth [10]
COc1cnc2c(c1)C(=O)c1c-2n(CCCNCCN2CCOCC2)c(=O)c2cc([N+](=O)[O-])ccc12	-0.128% (active)	-14.5% (active)	2.29% (active)	15.3%	-13.5% (active)	-12.9% (active)	15.6%	-25.9% (active)	26.7%	7.12% (active)
COc1cc2c3c(c4c5ccccc5[nH]c4c2c(OC)c1OC)C(=O)N(O)C3=O	14.3%	31.6%	36.8%	112%	56.6%	48.8%	9.03% (active)	49.5%	67.4%	43.8%
Nc1c(C(=O)Nc2cccc3ccccc23)sc2nc3c(cc12)CCCC3	9.22% (active)	28.3%	33.8%	44.7%	52.7%	36.8%	45.4%	2.02% (active)	27.8%	0.722% (active)
COCCNC1=C(Cl)C(=O)c2ccccc2C1=O	105%	90.4%	89.5%	107%	93.6%	116%	126%	116%	105%	95.3%
COc1ccc(/C=C/C(=O)NCC(C)O)cc1 (stereo not given)	105%	105%	97.9%	89.2%	104%	87.8%	93.2%	103%	94.4%	106%
O=C(NO)c1ccc(Cn2c(=O)n(CCc3ccc(O)cc3)c(=O)c3ccccc32)cc1	16.5%	31.6%	36.2%	86%	56.4%	86.7%	74.9%	18.9%	58.8%	92.8%
Cc1cc(C)n(Cc2cc(C(C)(C)C)cc(C(C)(C)C)c2)c(=O)c1C#N	84%	93.7%	93.4%	83.8%	90.4%	87%	96.8%	106%	81.6%	96.7%
CCN1CCN(C(=O)[C@]23CCC(C)(C)C[C@@H]2C2=CC[C@@H]4[C@@]5(C)C/C(=C/c6cccnc6)C(=O)C(C)(C)[C@@H]5CC[C@@]4(C)[C@]2(C)CC3)CC1	4.78% (active)	5.88% (active)	27.1%	83.8%	7.28% (active)	56%	51.6%	28.6%	54.6%	8.32% (active)
C=CC(=O)N[C@H](Cc1ccc(-c2cc(Cl)cc(Cl)c2)cc1)[C@H](O)[C@@H](O)C(=O)O	81.6%	82.7%	90.9%	96%	96.9%	78.6%	96.7%	101%	95.5%	101%
COc1ccc(/C=C2\N=C(c3ccccc3)N(c3cc(OC)c(OC)cc3C(=O)N3N=C(C)CC3=O)C2=O)cc1	92.1%	47.7%	89.4%	103%	101%	99.3%	99.8%	105%	91.7%	78.6%
CC(=O)Nc1cc(F)cc(C(F)(F)F)c1Cl	101%	105%	105%	96.2%	98.1%	106%	100%	104%	88.2%	96.1%
COc1cccc(-c2nn(-c3ccccc3)cc2-c2ccnc(NCCNS(=O)(=O)c3ccc(Cl)cc3)c2)c1	-5.49% (active)	9% (active)	31.1%	56.2%	35.9%	44.9%	39.3%	40.6%	54.3%	27.9%
CC(C)c1cc(C(=O)O)c(O)c(C(C)C)c1.CC(C)c1cc(C(=O)O)c(O)c(C(C)C)c1.[Mn]	93.5%	98%	101%	116%	96.3%	110%	114%	96.9%	107%	118%
c1ccc2[nH]c(-c3ccc(Nc4nc(N5CCCCC5)nc(N5CCOCC5)n4)cc3)nc2c1	9.79% (active)	2.47% (active)	45.7%	73.9%	61.2%	22.5%	51.3%	10.9%	-12.6% (active)	45.6%
COc1cc2ncnc(Nc3ccc(Oc4ccnc(C)c4)c(C)c3)c2cc1NC(=O)CC1CCSS1 (stereo not given)	-37.6% (active)	-18.6% (active)	25.4%	45.2%	6.57% (active)	-86.9% (active)	20.6%	-81.4% (active)	-7.37% (active)	31.9%
Cc1cccc(C)c1NCc1nc(-c2ccccc2)n[nH]1	102%	108%	102%	95.6%	102%	93.7%	94.6%	113%	108%	103%
Oc1ccc(Nc2ccccc2)cc1	94.2%	97.5%	96%	123%	70.5%	97.9%	101%	94.2%	105%	87.8%
C=C(C)[C@@H]1CC[C@]2(C)CC[C@]3(C)[C@H](CC[C@@H]4[C@@]5(C)CCCNC(C)(C)[C@@H]5CC[C@]43C)[C@@H]12	1.2% (active)	30.1%	84.1%	107%	94.5%	113%	94%	76.2%	101%	97.3%
COc1ccc2c(c1)c1nc3cc(C)c(C)cc3nc1n2CCN(C)C	-8.86% (active)	-16.3% (active)	6.83% (active)	-2.58% (active)	19.8%	27.5%	-7.58% (active)	27.1%	44.6%	-70.3% (active)
CC(=O)NC1=C(C#N)C(c2ccccc2Cl)c2c(ccc3ccccc23)O1 (stereo not given)	37.1%	55.5%	82%	86.3%	88.8%	85%	46.1%	41.2%	74.9%	33.8%
COC(=O)[C@]12CC[C@@H](C)[C@H](C)[C@@H]1C1=CC[C@@H]3[C@@]4(C)C[C@@H](OC(C)=O)[C@H](O)[C@@](C)(COC(C)=O)[C@@H]4[C@H](O)C[C@@]3(C)[C@]1(C)CC2	-17.7% (active)	-23.7% (active)	-53.7% (active)	-75.8% (active)	-70.3% (active)	-81.5% (active)	-61.3% (active)	-79.4% (active)	-28.4% (active)	-63.7% (active)
C=C1C(=O)O[C@H]2[C@H]1CC/C(COC(=O)N[C@H](Cc1c[nH]c3ccccc13)C(=O)OC)=C\CC[C@@]1(C)O[C@@H]21	3.67% (active)	2.85% (active)	50.5%	98.6%	61.4%	96.2%	16.5%	-21.9% (active)	81.1%	87.2%
C[C@@H](C(=O)O)c1ccc2c3cc(Cl)ccc3n(Cc3cc(=O)oc4ccc(Cl)cc34)c2c1	94.7%	109%	105%	97.3%	98.9%	96.9%	74.2%	98.7%	101%	98.3%
COc1cccc(-c2nn(-c3ccccc3)cc2-c2ccnc(NCCCO)c2)c1	5.71% (active)	28.3%	46%	92%	55.1%	45%	58.8%	25.9%	35.7%	7.32% (active)
CN1CCN(c2nc(-c3csc(-c4cccs4)n3)cc3ccccc23)CC1	2.45% (active)	13.3%	75.6%	87.7%	57.9%	90.8%	23.1%	39.9%	71.3%	70.8%
COc1ccc(/C=C/C(=O)NCCO)cc1	91.9%	105%	96.4%	88.2%	103%	94.2%	98.3%	101%	92.4%	104%
